Records with an inconclusive call do not appear. Entries that show only a call come without a potency. Calls of active or inactive are those of the source. Unless noted, the call rests on the fitted dose curve; in most records, active means well fitted curve in the direction sought with a large enough effect; inconclusive means small, poorly fitted or top-dose-only effect, or another doubt; inactive means no such curve, though single readings can be large; an effect the other way counts as inactive or inconclusive.
How the values were obtained:
[1] = target: Cytochrome P450 3A4 (Homo sapiens) (UniProt P08684); assay: qHTS Assay for Inhibitors and Substrates of Cytochrome P450 3A4 (AID 884); further: nearly all actives have a fitted effect of over 50% in size; further: potency means the concentration at half of the fitted maximal effect
Chain of Cytochrome P450 3A4 (Homo sapiens) (P08684 whole entry, looked up): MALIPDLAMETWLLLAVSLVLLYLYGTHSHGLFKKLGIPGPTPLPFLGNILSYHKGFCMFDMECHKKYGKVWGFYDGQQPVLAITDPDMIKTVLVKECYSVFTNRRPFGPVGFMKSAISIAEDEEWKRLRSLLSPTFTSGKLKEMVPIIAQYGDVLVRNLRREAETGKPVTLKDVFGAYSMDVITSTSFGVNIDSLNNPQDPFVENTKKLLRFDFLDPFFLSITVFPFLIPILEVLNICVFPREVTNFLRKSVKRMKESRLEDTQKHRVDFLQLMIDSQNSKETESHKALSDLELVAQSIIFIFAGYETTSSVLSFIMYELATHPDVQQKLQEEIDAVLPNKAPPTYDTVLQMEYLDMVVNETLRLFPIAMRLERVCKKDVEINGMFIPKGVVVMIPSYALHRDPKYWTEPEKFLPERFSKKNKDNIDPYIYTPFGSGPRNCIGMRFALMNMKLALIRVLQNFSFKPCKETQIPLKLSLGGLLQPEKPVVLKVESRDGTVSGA
Procedure, shortened: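 20 nM human CYP3A4 with 25 uM Luciferin-PPXE (at KM) in 200 mM KPO4, preincubated 10 min with compound; NADPH regeneration started a 60 min RT reaction. Luciferin detected by luminescence, normalized to 57 uM ketoconazole as full inhibition.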

[2] = Confirmation and Secondary Assay for Modulators of Hemoglobin Beta Chain Splicing at IVS2 654 locus (AID 910);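 further: per-well total GFP intensity by laser scanning cytometry after 2-day treatment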
Procedure, shortened: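 HeLa cells stably carrying EGFP interrupted by mutant beta-globin IVS2-654 intron (CMV-driven) were treated with compound for 2 days at 37C; corrected splicing was scored as total peak GFP intensity per well (488 nm excitation, 500-520 nm emission).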

[3] = Confirmation and Secondary Assay for Modulators of Hemoglobin Beta Chain Splicing at IVS2 705 locus (AID 930);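 further: HeLa cells stably expressing the EGFP-705 splicing reporter; GFP fluorescence per well restored by corrected splicing of the IVS2-705 intron in EGFP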
Procedure, shortened: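 Stable HeLa line with EGFP disrupted by mutant beta-globin intron 2 (705). Overnight attachment, then 2 days of compound at 37C, 5% CO2. Signal: peak GFP intensity summed over objects 5-250 µm.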

[4] = qHTS Assay for Lipid Storage Modulators (AID 1519; calls by dose curve); settings: Drosophila S3 cells, BODIPY lipid droplet/cell ratio, laser cytometry, cells loaded with oleic acid; for activity change, negative = inhibition: at 57.5 µM (top of the series)
Procedure, shortened: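 Cells seeded at 5,000 per well were treated with compounds over a concentration series and loaded with oleic acid (400 uM, as added). Lipid droplet fluorescence (488 nm excitation, 500-530 nm channel) was read by laser-scanning cytometry and normalized to 20 uM Triacsin C.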

[5] = target: Ubiquitin carboxyl-terminal hydrolase 1 (Homo sapiens) (UniProt O94782); assay: Inhibitors of USP1/UAF1: Pilot qHTS (AID 504865);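 further: rhodamine fluorescence freed from ubiquitin-rhodamine substrate followed over time; top concentration of the series differs between compounds; nearly all actives have a fitted effect of over 35% in size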
Chain of Ubiquitin carboxyl-terminal hydrolase 1 (Homo sapiens) (O94782 whole entry, looked up): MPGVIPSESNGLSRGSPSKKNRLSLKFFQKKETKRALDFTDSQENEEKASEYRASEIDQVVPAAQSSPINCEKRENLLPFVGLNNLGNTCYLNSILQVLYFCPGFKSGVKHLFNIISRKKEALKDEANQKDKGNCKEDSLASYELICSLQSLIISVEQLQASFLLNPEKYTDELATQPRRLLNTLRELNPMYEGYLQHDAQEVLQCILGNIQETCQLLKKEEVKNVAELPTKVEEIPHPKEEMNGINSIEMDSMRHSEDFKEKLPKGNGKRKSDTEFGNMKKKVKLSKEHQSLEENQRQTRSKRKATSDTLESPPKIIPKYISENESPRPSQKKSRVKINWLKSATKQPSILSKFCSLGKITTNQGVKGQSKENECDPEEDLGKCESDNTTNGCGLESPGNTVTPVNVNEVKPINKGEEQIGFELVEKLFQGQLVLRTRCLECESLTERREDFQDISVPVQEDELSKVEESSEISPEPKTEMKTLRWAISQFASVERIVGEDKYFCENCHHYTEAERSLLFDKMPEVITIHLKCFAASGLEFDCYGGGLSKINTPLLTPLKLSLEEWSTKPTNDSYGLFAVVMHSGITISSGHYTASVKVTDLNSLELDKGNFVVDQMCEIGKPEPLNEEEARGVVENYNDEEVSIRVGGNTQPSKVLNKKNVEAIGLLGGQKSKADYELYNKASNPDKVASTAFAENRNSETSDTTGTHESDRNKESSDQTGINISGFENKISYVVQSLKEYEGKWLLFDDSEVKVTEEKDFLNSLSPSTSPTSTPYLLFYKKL
Procedure, shortened: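 Enzyme-free wells gave the negative control, while test wells held 1nM USP1/UAF1 preincubated with compound for 15 min at room temperature. Ub-Rho at 150nM final started the reaction, and fluorescence at 480/540 nm was recorded kinetically.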

[6] = target: Cytochrome P450 3A4 (Homo sapiens) (UniProt P08684); assay: qHTS Assay for Activators of Cytochrome P450 3A4 (AID 885); further: nearly all actives have a fitted effect of over 65% in size
Procedure, shortened: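 Human CYP3A4 (20 nM) with Luciferin-PPXE at 25 uM (its KM) in 200 mM KPO4; 10 min compound preincubation, then NADPH regeneration and 60 min reaction at RT. Luciferin read by luminescence; normalized to 57 uM ketoconazole full inhibition.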

[7] = measured here: cell count channel max response
[8] = measured here: lipid channel max response

Row | Structure (SMILES) | Potency [1] | Potency [2] | Potency [3] | activity change, negative = inhibition [4] | max response [4, 7] [%] | max response [4, 8] [%] | Potency [5] | Potency [6]
1 | Nc1nc2ncc(=O)[nH]c2c(=O)[nH]1 | inactive | inactive | inactive | 4.1% (inactive) | 2.7 | 6.73 | inactive | –
2 | CC1(C)OC2C(CO)OC(n3cnc4c(=O)[nH]cnc43)C2O1 (configuration not stated) | inactive | inactive | inactive | 1.95% (inactive) | 3.64 | 5.67 | inactive | –
3 | COC(=O)CC1C(C)(C)C(=O)C2CC3=C4CC(=O)OC(c5ccoc5)[C@]4(C)CCC3[C@@]1(C)C2=O (some centres not stated) | 1.58 µM (active) | inactive | inactive | 1.08% (inactive) | 14.1 | 18 | inactive | inactive
4 | COc1ccc(/C=C/C(=O)c2ccc(O)cc2O)cc1OC | 1.26 µM (active) | inactive | inactive | -12.3% (inactive) | -8.55 | -18.6 | inactive | inactive
5 | CCCc1cc(OC)c2c(c1)OCO2 | 7.94 µM (active) | inactive | inactive | 11.5% (inactive) | -8.72 | 1.71 | inactive | inactive
6 | CO[C@]1(NC(=O)C(C(=O)O)c2ccc(O)cc2)C(=O)N2C(C(=O)O)=C(CSc3nnnn3C)COC21 (some centres not stated) | inactive | inactive | inactive | 9.58% (inactive) | 18.1 | 35.5 | inactive | –
7 | [N-]=[N+]=Nc1nc2c(N)ncnc2n1C1OC(CO)C(O)C1O (configuration not stated) | inactive | inactive | inactive | -16.2% (inactive) | 12.5 | 1.58 | inactive | –
8 | CC(=O)OC1CC[C@@]2(C)C3=CC(=O)[C@]4(C)C(CC5OC6(OCC(C)CC6Br)C(C)C54)C3CC[C@H]2C1 (some centres not stated) | inactive | inactive | inactive | -8.55% (inactive) | -17.7 | -20.5 | inactive | –
9 | C=C1C(N)CC2CC1C2(C)C (configuration not stated) | inactive | inactive | inactive | 1.08% (inactive) | 14 | 14.9 | inactive | –
10 | CSc1ncnc2c1ncn2C1OC(CO)C(O)C1O (configuration not stated) | inactive | inactive | inactive | -6.93% (inactive) | -18.3 | -24.7 | inactive | –
11 | COc1ccc(C2CC(=O)c3c(O)cc(O)cc3O2)cc1O (configuration not stated) | 15.8 µM (active) | inactive | inactive | 3.83% (inactive) | 3.05 | 6.13 | inactive | inactive
12 | CCC(/C=C/C(C)C1CCC2C3CCC4=CC(=O)CC[C@@]4(C)C3CC[C@@]12C)C(C)C (some centres not stated) | inactive | inactive | inactive | 4.65% (inactive) | 11.9 | 16.6 | inactive | –
13 | CC(=O)OCC1OC(n2c(Br)nc3c(=O)[nH]c(N)nc32)C(OC(C)=O)C1OC(C)=O (configuration not stated) | inactive | inactive | inactive | 1.02% (inactive) | 9.1 | 10.5 | inactive | –
14 | COc1ccc2c(c1)OCC(Cc1ccc(OC)c(O)c1)C2=O (configuration not stated) | 25.1 µM (active) | inactive | inactive | 6.62% (inactive) | 3.51 | 13 | inactive | inactive
15 | COC1(C)CCC2OC2(C)CCC2C1CC2(C)C (configuration not stated) | 10 µM (active) | inactive | inactive | 4.15% (inactive) | 6.3 | 11.9 | inactive | inactive
16 | CCOC(=O)c1c(C)cc(O)cc1O | 25.1 µM (active) | inactive | inactive | 13% (inactive) | -2.16 | 14.3 | inactive | inactive
17 | COc1cc(OC)c2c(=O)c(OC)c(-c3ccc(OC)c(OC)c3)oc2c1 | 1.26 µM (active) | inactive | inactive | 1.54% (inactive) | 14.1 | 15.7 | inactive | inactive
18 | CC1CC[C@@]23CCC4(C)[C@@]5(C)CCC6C(C)(C)C(O)CC[C@@]6(C)C5C=C[C@@]4(OC2=O)C3C1C (some centres not stated) | 5.01 µM (active) | inactive | inactive | 1.82% (inactive) | 9.51 | 12.3 | inactive | inactive
19 | OC/C=C/c1ccc(O)c(O)c1 | 15.8 µM (active) | inactive | inactive | 8.76% (inactive) | 13.5 | 23.8 | inactive | inactive
20 | CC(C)CCCC(C)C1CCC2C3CC=C4CC(O)CC[C@@]4(C)C3CC[C@@]12C (some centres not stated) | inactive | inactive | inactive | 2.88% (inactive) | -11.4 | -8.92 | inactive | –
21 | Nc1ncnc2c1nc(Cl)n2C1OC(CO)C(O)C1O (configuration not stated) | inactive | inactive | inactive | 3.24% (inactive) | 5.55 | 12.1 | inactive | –
22 | COC1[C@H](OC(N)=O)C(O)[C@H](Oc2ccc3c(O)c(NC(=O)c4ccc(O)c(CC=C(C)C)c4)c(=O)oc3c2C)OC1(C)C (some centres not stated) | inactive | inactive | inactive | 8.38% (inactive) | 13.2 | 25.2 | inactive | –
23 | COc1ccc2c(c1OC)OCC(c1ccc(OC)c(OC)c1OC)C2 (configuration not stated) | inactive | inactive | inactive | 9.26% (inactive) | 12.7 | 23.2 | inactive | –
24 | COc1cc(-c2coc3cc(O[C@H]4OC(CO)C(O)C(O)C4O)c(OC)c(O)c3c2=O)cc(O)c1OC (some centres not stated) | inactive | inactive | inactive | 7.43% (inactive) | 6.4 | 13.8 | inactive | –
25 | CC(=O)O[C@@]1(C(C)=O)CCC2C3C=C(Cl)C4=CC(=O)C5CC5[C@@]4(C)C3CC[C@]21C (some centres not stated) | inactive | inactive | inactive | 2.54% (inactive) | -3.69 | 0.864 | inactive | –
26 | C[N+]1(C)CC(O)[C@H](C(=O)[O-])C1 (some centres not stated) | inactive | inactive | inactive | 1.35% (inactive) | 0.129 | 0.467 | inactive | –
